IL-1B inflam inh = blocks inflammasome-driven IL-1 beta release. THP-1 LPS/ATP IL-1B secretion, AlphaLISA, 16 h; active compounds read low. activity change, % at 57.5 µM. 360,000 tested, 4.7% active. AID 743279; in the data active means activity change below about -50%; inconclusive means mostly about -30% to -49%
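THP-1 cells pretreated 1 hr with compounds (up to 57.5 uM final), then stimulated with LPS (250 ng/mL final) plus ATP (1.25 mM final); secreted IL-1B measured by AlphaLISA after 16 hr, decreased signal indicating inhibition.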
HT1080 IDH1KD tx = kills HT-1080 cells with IDH1 knockdown. AID 686971. Potency, µM (titrated, usually from 46.1 µM), without a hit: top-dose activity, negative = toxicity, most hits filed as cytotoxic. HT-1080 IDH1 knockdown viability, ATP luminescence, 48 h. 360,000 tested, 2% active;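 further: potency means the concentration at half of the fitted maximal effect; 0% = DMSO wells and -100% = cell-free medium wells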
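IDH1KD HT-1080 cells, 750/well, RPMI + 5% FBS; compound pinned after 2 h settling; 48 h, 37 °C; CellTiter-Glo luminescence; % activity normalised to DMSO and no-cell wells; curves fitted, classed by r2 and efficacy.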
TDP1 cell noCPT = qHTS for Inhibitors of human tyrosyl-DNA phosphodiesterase 1 (TDP1): qHTS in cells in absence of CPT | Potency, µM (top dose mostly 46.2 µM), for the others: top-dose activity change, negative = growth inhibition, most hits filed as inhibitors | DT40 Tdp1-/- hTDP1 cells, no CPT, ATP luminescence, 48 h | 420,000 tested, 15% active | AID 686978, 2013; further: potency means the concentration at half of the fitted maximal effect; nearly all actives have a fitted effect of over 55% in size
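No-CPT arm: Tdp1-/-;hTDP1 DT40 cells (400/well) plus compounds, incubated ≥48 hr at 37 °C. Readout CellTiter-Glo luminescence.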
HT1080NT lethal = kills 2HG-producing HT-1080-NT fibrosarcoma cells; HT-1080-NT fibrosarcoma viability, CellTiter-Glo ATP luminescence, 48 h; Potency, µM (highest dose often 46.1 µM), for inactives: at the top dose activity, negative = less viability, actives largely listed as cytotoxic; 360,000 tested, 1.6% active; AID 686970;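 further: NT is the 2HG producing partner of a matched IDH1 knockdown line; potency means the concentration at half of the fitted maximal effect; 0% = DMSO-treated cells and -100% = media-only wells without cells; nearly all actives have a fitted effect of over 55% in size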
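HT-1080-NT fibrosarcoma cells (2HG-overproducing), 750 cells/well in RPMI with 5% FBS, dosed after 2 h and incubated 48 h at 37C. CellTiter-Glo luminescence normalized to DMSO and no-cell wells; concentration-response curves fitted and classed.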
ELG1 repair inh = ELG1-dependent DNA repair inhibition. HEK293T ELG1-luciferase reporter, luminescence, 16 h; DNA damage induced by 5-fluorouridine. Potency, µM (highest dose often 46.1 µM), inactives show at the top dose activity change, negative = inhibition, most hits filed as inhibitors. 330,000 tested, 2.3% active. AID 504467; further: potency means the concentration at half of the fitted maximal effect; nearly all actives have a fitted effect of over 55% in size
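HEK293T cells expressing luciferase-tagged ELG1 (2,000/well) received 5-Fluorouridine plus compound or DMSO for 16 hr at 37 °C. Luciferase was read by ONE-Glo luminescence after 30 min at room temperature.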
TDP1 cell CPT = growth inhibition of DT40 Tdp1-/-;hTDP1 cells with camptothecin (screen for TDP1 inhibitors); chicken DT40 Tdp1-/-;hTDP1 cells + 20 nM CPT, ATP luminescence, 48 h; 420,000 tested, 12% active; Potency, µM (top dose mostly 46.2 µM), for inactives: top-dose activity change, negative = growth inhibition, actives largely listed as inhibitors; further: potency means the concentration at half of the fitted maximal effect; nearly all actives have a fitted effect of over 55% in size
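Cell growth measured by CellTiter-Glo luminescence after a minimum 48 h, 37 C compound exposure with 20 nM CPT in Tdp1-knockout DT40 cells stably expressing hTDP1, seeded 400/well; qHTS titration format.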
The depositor's hits bear a star; [ ] = dose if it differs, or a comment. Compounds with a hit are over-represented: about 19% of the library has one in this group of screens. Unless noted, the call rests on the fitted dose curve; in most records, active means well fitted curve in the direction sought with a large enough effect; inconclusive means small, poorly fitted or top-dose-only effect, or another doubt; inactive means no such curve, though single readings can be large; an effect the other way counts as inactive or inconclusive. Unless noted, on the % scale 0 is the no-effect control and ±100 the full control effect.

`COc1ccc(-n2nnnc2SCC(=O)Nc2cccc(NC(C)=O)c2)cc1OC` gave IL-1B inflam inh 29.2, HT1080 IDH1KD tx -0.2%, TDP1 cell noCPT -23.1%, HT1080NT lethal -0.4%, ELG1 repair inh -20.1% and TDP1 cell CPT inconclusive.
Screening CN1CCCN(Cc2nc(-c3cccc(C(F)(F)F)c3)no2)CC1 returned IL-1B inflam inh -14.4, HT1080 IDH1KD tx -12.5%, TDP1 cell noCPT 16.4µM*, HT1080NT lethal -8.3%, ELG1 repair inh inconclusive and TDP1 cell CPT inconclusive.
Screening CCOC(=O)[C@H]1[C@H]2COc3ccc(Br)cc3[C@@H]2N2C(=O)N(c3ccc(F)cc3)C(=O)[C@@]12C returned IL-1B inflam inh 30.2, HT1080 IDH1KD tx -3.4%, TDP1 cell noCPT inconclusive, HT1080NT lethal -9.7%, ELG1 repair inh -8.0% and TDP1 cell CPT 18.4µM*.
COc1ccc(Cl)cc1NC(=O)c1c(NCc2ccc(C)o2)sc2c1CCCCC2 was read as TDP1 cell noCPT 14.6µM* and TDP1 cell CPT 9.2µM*.
`COc1cc2[nH]c(=O)n(CCCCCC(=O)N3CC=C(c4ccccc4)CC3)c(=O)c2cc1OC` gave IL-1B inflam inh -73.1*, HT1080 IDH1KD tx -1.3%, TDP1 cell noCPT 16.4µM*, HT1080NT lethal -7.5%, ELG1 repair inh 8.2µM* and TDP1 cell CPT 25.9µM*.
Cc1cccc(NS(=O)(=O)c2ccc3oc(=O)c4ncn(C)c4c3c2)c1C was read as TDP1 cell noCPT -6.9% and TDP1 cell CPT -4.6%.
For COc1ccc(N(CC(=O)Nc2ccccc2OC)S(=O)(=O)c2ccccc2)cc1Cl the results were IL-1B inflam inh -11.7, HT1080 IDH1KD tx -19.5%, TDP1 cell noCPT inconclusive, HT1080NT lethal -2.9%, ELG1 repair inh -18.0% and TDP1 cell CPT 13µM*.
`Nc1ccc(C(=O)Nc2cccc(N)c2)cc1` gave IL-1B inflam inh 18.0, HT1080 IDH1KD tx 4.2%, TDP1 cell noCPT -19.5%, HT1080NT lethal 5.3%, ELG1 repair inh inconclusive and TDP1 cell CPT -11.6%.
For CC(C)c1ccccc1NC(=O)Nc1ccc2c(c1)OCO2 the results were IL-1B inflam inh 6.2, HT1080 IDH1KD tx 1.3%, TDP1 cell noCPT -20.0%, HT1080NT lethal -0.7%, ELG1 repair inh 19.4% and TDP1 cell CPT 16.4µM*.
For CCOC(=O)C1CCCN(S(=O)(=O)c2ccc(S(=O)(=O)N(CC)CC)cc2)C1 (stereo not drawn) the results were IL-1B inflam inh 24.0, HT1080 IDH1KD tx -14.6%, TDP1 cell noCPT 1.46µM*, HT1080NT lethal -6.7%, ELG1 repair inh inconclusive and TDP1 cell CPT 2.91µM*.
`CCC1(c2ccc(F)cc2)NC(=O)N(CC(=O)N2CCN(S(=O)(=O)c3ccc(C)cc3)CC2)C1=O` (stereo not drawn) gave IL-1B inflam inh 2.3, HT1080 IDH1KD tx 2.4%, TDP1 cell noCPT -21.8%, HT1080NT lethal 2.2%, ELG1 repair inh -6.3% and TDP1 cell CPT -9.4%.
Oc1cc(-c2nc3ccccc3s2)cc2c1OCCN(Cc1cccn1-c1ccccn1)C2 was read as TDP1 cell noCPT -0.3% and TDP1 cell CPT 1.7%.
Cc1ccccc1-c1noc(-c2ccc(N3CCCCC3)c([N+](=O)[O-])c2)n1 was read as TDP1 cell noCPT 11.6µM* and TDP1 cell CPT inconclusive.
O=C(c1ccc(Oc2ccc(C(F)(F)F)cc2[N+](=O)[O-])cc1)N1CCOCC1 was read as IL-1B inflam inh 9.7, HT1080 IDH1KD tx -2.7%, TDP1 cell noCPT 14.6µM*, HT1080NT lethal -1.2%, ELG1 repair inh 3.0% and TDP1 cell CPT inconclusive.
`O=C(NCc1nnc2n1CCN(Cc1ccc(C(F)(F)F)cc1)CC2)c1ccccn1` gave TDP1 cell noCPT -13.3% and TDP1 cell CPT 3.1%[9.04 µM].
`CC(=O)c1sc(-c2ccc(Cl)cc2)nc1C` gave IL-1B inflam inh 12.9, HT1080 IDH1KD tx -0.2%, TDP1 cell noCPT 12.1%, HT1080NT lethal -2.9%, ELG1 repair inh inconclusive and TDP1 cell CPT -1.2%.
`CCOC(=O)C1=CC[C@@H](c2cccc(Br)c2)N(S(=O)(=O)c2ccc(F)cc2)[C@H]1c1cccc(Cl)c1` gave IL-1B inflam inh 10.8, HT1080 IDH1KD tx -5.7%, TDP1 cell noCPT 10.3µM*, HT1080NT lethal -0.5% and TDP1 cell CPT 20.6µM*.
Screening Cc1ccc(Cn2cccc2/C=N/NC(=S)Nc2ccc(C)cc2)cc1 returned IL-1B inflam inh 67.9, HT1080 IDH1KD tx inconclusive, TDP1 cell noCPT 6.51µM*, HT1080NT lethal -21.0%, ELG1 repair inh -13.3% and TDP1 cell CPT 4.61µM*.
Screening CC1CC(C)CN(S(=O)(=O)c2ccc(NC(=O)c3ccc(=O)[nH]c3)cc2)C1 (stereo not drawn) returned IL-1B inflam inh 9.6, HT1080 IDH1KD tx 5.17µM*, TDP1 cell noCPT 2.91µM*, HT1080NT lethal 5.8µM*, ELG1 repair inh -6.6% and TDP1 cell CPT 3.26µM*.
`O=C(Nc1ccc(Cl)c(Cl)c1)Nc1ccc(Br)cc1F` gave IL-1B inflam inh inconclusive, HT1080 IDH1KD tx 16.4µM*, TDP1 cell noCPT 11.6µM*, HT1080NT lethal inconclusive, ELG1 repair inh inconclusive and TDP1 cell CPT 5.8µM*.
`CCOc1ccc(-c2cc(C(=O)N/N=C(\C)c3cccnc3)c3ccccc3n2)c(OCC)c1` gave IL-1B inflam inh 24.1, HT1080 IDH1KD tx inconclusive, TDP1 cell noCPT inconclusive, HT1080NT lethal -21.7%, ELG1 repair inh inconclusive and TDP1 cell CPT 14.6µM*.
`Cn1c(=O)n(CCc2ccccc2)c(=O)c2c1nc1n2CCCN1Cc1ccccc1` gave IL-1B inflam inh -17.8, HT1080 IDH1KD tx -4.1%[9.24 µM], TDP1 cell noCPT 13µM*, HT1080NT lethal 1.4%, ELG1 repair inh inconclusive and TDP1 cell CPT inconclusive.
`CCCNC(=O)Cn1c(=O)n(CC2CCC(C(=O)NC)CC2)c(=O)c2sccc21` (stereo not drawn) gave TDP1 cell noCPT 7.4% and TDP1 cell CPT 5.3%.
CCN(CC)C(=O)CSc1nc2ccc(NC(=O)CSc3nccn3C)cc2s1 was read as IL-1B inflam inh -53.0*, HT1080 IDH1KD tx -4.8%, TDP1 cell noCPT 16.4µM*, HT1080NT lethal -21.7%, ELG1 repair inh 20.6µM* and TDP1 cell CPT -29.2%.
Screening Cc1ccn2c(NC3CCCCC3)c(C(C)C)nc2c1 returned IL-1B inflam inh -2.2, HT1080 IDH1KD tx 2.3%, TDP1 cell noCPT -14.1%, HT1080NT lethal 1.7%, ELG1 repair inh -14.1% and TDP1 cell CPT -21.5%.
Screening Brc1ccc(C2C3=C(Nc4ncnn42)c2ccccc2OC3c2ccncc2)cc1 (stereo not drawn) returned IL-1B inflam inh inconclusive, HT1080 IDH1KD tx inconclusive, TDP1 cell noCPT inconclusive, HT1080NT lethal inconclusive, ELG1 repair inh -18.4% and TDP1 cell CPT inconclusive.
